# PubChem BioAssay (EPA / NIEHS)
# Results filed as inconclusive are left out. Calls of active or inactive are those of the source. How the source made its calls: active means hit-call score of the fitted dose curve at least 0.9, where 1 is the maximum; inconclusive means response in the unintended direction; inactive means score below 0.9.
# Assays:
# [1] = molecular target: rat Serotonin, 5-Hydroxytryptamine Receptor 1 (5HT1), Non-Selective Binding, Htr1a (gene 24473) (UniProt P19327); test: NVS_GPCR_r5HT1_NonSelective: NovaScreen (NVS) G Protein-Coupled Receptor Assay for rat Serotonin, 5-Hydroxytryptamine Receptor 1 (5HT1), Non-Selective Binding (AID 2283286)
# Method in brief: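 Rat cortical membranes, radioligand displacement, 1 h incubation, read by filter scintillation. Primary screen in duplicate at 25 uM. Hits (e.g. ≥30% inhibition) went to concentration-response up to 50 uM, fitted as loss of binding versus DMSO.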
# [2] = test system: rabbit Platelet Activating Factor Receptor (PAF), gene 100354046; test: NVS_GPCR_rabPAF: NovaScreen (NVS) G Protein-Coupled Receptor Assay for rabbit Platelet Activating Factor Receptor (PAF) (AID 2283287)
# Method in brief: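 Rabbit platelet membrane preparation; radioligand displacement read by filter-based scintillation counting 1 h after dosing, loss of signal versus DMSO. Primary screen in duplicate at 25 uM, actives followed up in concentration series.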
# [3] = molecular target: human Opioid Receptor Mu (Opiate Mu), OPRM1 (gene 4988) (UniProt P35372); test: NVS_GPCR_hOpiate_mu: NovaScreen (NVS) G Protein-Coupled Receptor Assay for human Opioid Receptor Mu (Opiate Mu) (AID 2283290);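 further: hits lower bound tracer signal versus DMSO meaning displacement of the ligand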
# Method in brief: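 Cell-free radioligand binding to membranes from CHO cells expressing the receptor; bound tracer measured by filter-based scintillation counting 2.5 hours after dosing. Loss of signal versus DMSO baseline reflects displacement; primary screen at 25 uM in duplicate, actives followed up in concentration series.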
# [4] = test system: 5-hydroxytryptamine receptor 2C (pig); test: NVS_GPCR_p5HT2C: NovaScreen (NVS) G Protein-Coupled Receptor Assay for pig Serotonin, 5-Hydroxytryptamine Receptor 2C (5HT2C) (AID 2283288)
# Method in brief: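 Pig choroid plexus membranes; radioligand competitive binding, filter-based scintillation counting, read 1 h after dosing. Primary screen in duplicate at 25 uM; actives then run as concentration series; loss of signal versus DMSO baseline.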
# [5] = molecular target: rat Adrenergic, Alpha 1, Non-selective Receptor (Adra1), Adra1a (gene 29412) (UniProt P43140); test: NVS_GPCR_rAdra1_NonSelective: NovaScreen (NVS) G Protein-Coupled Receptor Assay for rat Adrenergic, Alpha 1, Non-selective Receptor (Adra1) (AID 2283289)
# Method in brief: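 Rat forebrain membranes; radioligand displacement read by filter-based scintillation counting 1 h after dosing. Primary screen in duplicate at 25 uM; hits (e.g. ≥30% inhibition) rerun as concentration–response to 50 uM max. Fitted versus DMSO.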
# [6] = molecular target: guinea pig Serotonin, 5-Hydroxytryptamine Receptor 4 (5HT4), HTR4 (gene 100135548) (UniProt O70528); test: NVS_GPCR_g5HT4: NovaScreen (NVS) G Protein-Coupled Receptor Assay for guinea pig Serotonin, 5-Hydroxytryptamine Receptor 4 (5HT4) (AID 2283294)
# Method in brief: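 Guinea pig striatal membranes; radioligand competitive displacement, filtration and scintillation counting after 1 h. Primary screen in duplicate at 25 uM; actives then tested in concentration series; loss of binding signal fitted relative to DMSO.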
# Chain of rat Adrenergic, Alpha 1, Non-selective Receptor (Adra1), Adra1a (gene 29412) (P43140 whole entry, looked up): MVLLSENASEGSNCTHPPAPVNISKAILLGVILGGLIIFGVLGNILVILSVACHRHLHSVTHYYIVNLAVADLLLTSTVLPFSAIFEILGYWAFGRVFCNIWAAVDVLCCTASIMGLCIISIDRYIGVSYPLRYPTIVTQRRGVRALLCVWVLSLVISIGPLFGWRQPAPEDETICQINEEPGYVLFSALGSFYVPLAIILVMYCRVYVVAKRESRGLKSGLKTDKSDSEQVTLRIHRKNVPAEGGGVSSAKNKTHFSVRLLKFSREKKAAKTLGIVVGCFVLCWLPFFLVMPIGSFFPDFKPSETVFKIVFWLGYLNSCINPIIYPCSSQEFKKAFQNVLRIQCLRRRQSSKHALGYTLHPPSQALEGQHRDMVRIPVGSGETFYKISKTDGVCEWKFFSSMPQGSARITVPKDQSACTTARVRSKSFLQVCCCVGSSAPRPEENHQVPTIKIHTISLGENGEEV
# Chain of rat Serotonin, 5-Hydroxytryptamine Receptor 1 (5HT1), Non-Selective Binding, Htr1a (gene 24473) (P19327 whole entry, looked up): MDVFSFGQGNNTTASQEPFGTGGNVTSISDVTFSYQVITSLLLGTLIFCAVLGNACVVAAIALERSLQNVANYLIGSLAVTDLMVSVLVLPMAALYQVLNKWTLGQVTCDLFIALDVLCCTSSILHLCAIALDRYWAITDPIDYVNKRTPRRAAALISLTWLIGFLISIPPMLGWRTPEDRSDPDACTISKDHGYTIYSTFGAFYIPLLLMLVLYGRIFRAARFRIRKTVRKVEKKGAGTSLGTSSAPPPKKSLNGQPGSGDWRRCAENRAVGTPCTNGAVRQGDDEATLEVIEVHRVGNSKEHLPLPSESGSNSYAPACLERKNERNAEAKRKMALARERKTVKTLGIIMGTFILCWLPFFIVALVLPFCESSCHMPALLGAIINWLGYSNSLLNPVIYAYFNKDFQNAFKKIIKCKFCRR
# Chain of human Opioid Receptor Mu (Opiate Mu), OPRM1 (gene 4988) (P35372 whole entry, looked up): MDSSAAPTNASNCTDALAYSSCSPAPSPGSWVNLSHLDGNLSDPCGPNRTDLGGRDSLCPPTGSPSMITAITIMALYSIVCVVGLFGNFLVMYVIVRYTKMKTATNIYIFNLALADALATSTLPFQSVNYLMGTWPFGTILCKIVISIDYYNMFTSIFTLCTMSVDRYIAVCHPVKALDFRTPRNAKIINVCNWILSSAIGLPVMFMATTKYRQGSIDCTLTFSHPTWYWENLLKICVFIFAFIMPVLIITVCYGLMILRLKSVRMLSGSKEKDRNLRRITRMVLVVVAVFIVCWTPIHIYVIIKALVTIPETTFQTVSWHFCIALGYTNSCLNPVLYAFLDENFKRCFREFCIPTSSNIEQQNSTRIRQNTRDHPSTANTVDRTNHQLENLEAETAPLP
# Chain of guinea pig Serotonin, 5-Hydroxytryptamine Receptor 4 (5HT4), HTR4 (gene 100135548) (O70528 whole entry, looked up): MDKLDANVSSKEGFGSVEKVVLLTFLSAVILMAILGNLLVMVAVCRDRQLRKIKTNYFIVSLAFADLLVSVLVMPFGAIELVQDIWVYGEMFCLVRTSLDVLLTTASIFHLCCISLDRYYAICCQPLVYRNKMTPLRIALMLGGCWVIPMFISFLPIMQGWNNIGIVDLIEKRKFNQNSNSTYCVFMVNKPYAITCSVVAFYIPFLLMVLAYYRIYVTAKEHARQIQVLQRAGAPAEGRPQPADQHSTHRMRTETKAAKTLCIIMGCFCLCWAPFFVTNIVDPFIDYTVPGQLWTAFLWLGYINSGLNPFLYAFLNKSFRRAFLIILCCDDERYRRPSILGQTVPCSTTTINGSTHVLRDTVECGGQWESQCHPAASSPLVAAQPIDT
structure (smiles),measurement,setting,value
COP(=S)(OC)SCN1C(=O)c2ccccc2C1=O,outcome,[1],inactive
same,AC50,[2],14.9 µM (active)
same,outcome,[3],inactive
CCOC(=O)[C@]1(c2ccccc2)Oc2ccccc2[C@@H]1N,AC50,[1],1.08 µM (active)
same,AC50,[2],7.6 µM (active)
same,AC50,[4],1.29 µM (active)
same,AC50,[5],0.184 µM (active)
same,AC50,[3],13.1 µM (active)
same,AC50,[6],4.94 µM (active)
O=[N+]([O-])C(Br)(CO)CO,AC50,[1],32.8 µM (active)
same,outcome,[3],inactive
CC(C)COC(=O)c1ccccc1C(=O)OCC(C)C,outcome,[6],inactive
C=CCc1ccc2c(c1)OCO2,outcome,[5],inactive
Cc1cccc(N)c1N,AC50,[4],16.8 µM (active)
O=C(N[C@H](c1ccccc1)[C@@H]1CN2CCC1CC2)c1c(Cl)ccc(C(F)(F)F)c1Cl,outcome,[1],inactive
same,AC50,[5],23.6 µM (active)
same,AC50,[3],10.1 µM (active)
Clc1ccc(C(c2ccc(Cl)cc2)C(Cl)Cl)cc1,outcome,[4],inactive
COC(=O)Nc1nc2ccccc2[nH]1,outcome,[4],inactive
Nc1ccc(Cl)cc1N,AC50,[3],39.5 µM (active)
N#CC(Br)(Br)C(N)=O,outcome,[3],inactive
Cc1ccc(N=C=O)cc1N=C=O,outcome,[1],inactive
CC(C)(O)c1cnn2c(-c3ccc(F)c(-c4c(F)cccc4C#N)c3)cnc2n1,outcome,[4],inactive
Oc1ccccc1Cl,outcome,[2],inactive
